# Test results as given in ChEMBL document CHEMBL1157539, “Thousands of chemical starting points for antimalarial lead identification” (Nature, 2010).
# Tested on: HepG2
# Experiment: GSK_TCMDC: Percent inhibition of human HepG2 cell line. Test compounds present at 10uM.
# Type: functional
row,Compound,Inhibition [%]
1,Nc1nc(N)c2c(ccc3c2ccn3Cc2cccc3ccccc23)n1,65
2,N#Cc1ccc(-c2cnc3ccc(NCCc4cccnc4)nn23)cc1,27
3,NC(Cc1cccc(I)c1)C(=O)NCC1CCCO1.O=C(O)C(F)(F)F (stereo unspecified),52
4,COc1ccc(Cn2c(Nc3cccc(C(F)(F)F)c3)nc3ccc(C(=O)NCCN4CCCC4)cc32)cc1Cl,14
5,CCCCSc1c(CNCCCCCCNCc2ccc3ccccc3c2SCCCC)ccc2ccccc12.CS(=O)(=O)O,99
6,CCCCN1CCN(CCCCNc2c3ccccc3nc3ccccc23)CC1.Cl,27
7,CN1CCCc2cc(NC(=O)c3cc(-c4ccc(Cl)cc4)cs3)ccc2C1.O=C(O)C(F)(F)F,15
8,Cc1cccc(Cn2c(C(N)=O)nn(-c3ccc([N+](=O)[O-])cc3C#N)c2=S)c1,1
9,CN(CCCNCc1cccc2ccccc12)CCCNCc1cccc2ccccc12.Cl,93
10,C[C@H](Cc1ccc(OCCCCCCOc2ccc(C[C@@H](C)NC(=O)[C@H](O)c3cccc(Cl)c3)cc2)cc1)NC[C@H](O)c1cccc(Cl)c1,39
11,Nc1ncc(-c2ccc3nccc(-c4ccncc4)c3c2)cc1S(=O)(=O)N1CCOCC1,39
12,CN(C)CCOc1ccc2nc(-c3cccc(OCc4ccccc4)c3)[nH]c2c1C#N,48
13,CCn1c(-c2nonc2N)nc2c(-c3cc4ccccc4s3)ncc(C(=O)N3CCC(N)C3)c21.O=C(O)C(F)(F)F (stereo unspecified),99
14,Nc1ccc2[nH]cc(C3CCN(CC4CCC(NC(=O)/C=C/c5ccccc5Cl)CC4)CC3)c2n1 (stereo unspecified),7
15,Cc1nc2ccccn2c1C1(O)C(=O)Nc2c(Cl)cc(Cl)cc21 (stereo unspecified),0
16,Cc1csc2nc(-c3ccccn3)nc(Nc3ccncn3)c12.O=C(O)C(F)(F)F,47
17,CCC(NC(=O)c1ccccc1NC(=O)c1ccc(C)cc1)C(=O)OC (stereo unspecified),0
18,Cc1cc2[nH]c(-c3ccc(C(=O)NCCCN4CCN(c5cccc(Cl)c5)CC4)s3)nc2cc1Cl,7
19,CC(=O)Nc1nc(C(=O)Nc2ccc(-c3cccc(-c4nc5cccc(C)c5[nH]4)c3)cc2)cs1,100
20,Cc1cccc2nc(-c3ccc(-c4cccc(NC(=O)Nc5ccsc5)c4)s3)[nH]c12,30
21,C[C@@H](N/C(=N\c1ccc(-c2ccccc2)cc1)Nc1ccc(C#N)cc1O)c1ccc(Br)cc1,9
22,COc1ccc(CNC2Cc3ccccc3C2)cc1-c1ccc(S(=O)(=O)NCc2cccnc2)s1.O=C(O)C(F)(F)F,49
23,COCCNC(=O)c1ccc(OC2CCN(CC(C)=Cc3ccccc3)CC2)c(Cl)c1,18
24,O=C(Cc1cccc(Cl)c1)N1CCc2cc3nccc(N4CCN5CCC[C@H]5C4)c3cc21,14
25,C=CCOC1OC(COC(c2ccccc2)(c2ccccc2)c2ccccc2)C(OC(C)=O)C(OC(C)=O)C1NC(C)=O (stereo unspecified),0
26,CN(c1ccc(C(=O)N[C@@H](CCC(=O)O)C(=O)O)cc1)S(=O)(=O)c1ccc2nc(N)[nH]c(=O)c2c1,16
